Laboratory results published in PubChem BioAssay AID618 (Sanford-Burnham Center for Chemical Genomics, 2007).
The whole screen tested about 87,000 compounds, of which about 540 (0.62%) were called active. The rule behind the calls is not given here. Shown is part of a subset that was picked to be rich in actives. A call without a number means that no potency is given here. Potency and affinity values are given separately.

Test: MT1-MMP gene expression reporter suppression – cell-based, luciferase reporter, luminescence (AID 618);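 note: actives suppress MT1-MMP promoter-driven transcription so potencies describe inhibitors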
Details: MT1-MMP promoter luciferase reporter cells
In the case of Cc1ccc2oc(Nc3nc(C)cc(C)n3)nc2c1, the outcome is reported as “inactive”. For Cc1sc2ncnc(Oc3ccc(-n4ccnc4)cc3)c2c1C, the outcome was “inactive”. For CCC(=O)c1ccc(OCC(O)CN2CCN(C(c3ccccc3)c3ccccc3)CC2)cc1 (stereo unspecified), the outcome was “inactive”. With CC(=O)N1CCn2c3c(c(=O)c4cc(C)ccc42)CCC31 (stereo unspecified) the outcome was “inactive”. With CCCn1c(-c2ccc(OC)cc2)nc2c(=O)n(C)c(=O)[nH]c21 the outcome was “inactive”. In the case of O=C(COc1ccc(Cl)cc1)NCc1nnc(SCC(=O)NCc2ccc3c(c2)OCO3)o1, the outcome is reported as “inactive”. For CCOc1ccccc1NC(=O)CN(c1ccc(OC)cc1)S(=O)(=O)c1c(C)noc1C, the outcome was “inactive”. In the case of CCC(=O)Nc1cc2nn(-c3ccccc3)nc2cc1Cl, the outcome is reported as “active”. With Cc1ccc(-c2csc(NC(=O)c3ccno3)n2)cc1 the outcome was “inactive”. With O=C(/C=C/Nc1cccc([N+](=O)[O-])c1)c1cccs1 the outcome was “inactive”. For Cn1c(C(=O)NCCN2CCCCCC2)cc2c(=O)n(C)c3ccccc3c21, the outcome was “inactive”. With CCOC(=O)C1CCCN(c2ncnc3c2[nH]c2cccc(OC)c23)C1 (stereo unspecified) the outcome was “inactive”. In the case of CC1(C)CC(=O)C(C2C3=C(CC(C)(C)CC3=O)Oc3ccccc32)=C(O)C1 (stereo unspecified), the outcome is reported as “inactive”. In the case of O=C1c2ccccc2S(=O)(=O)N1Cc1cc(=O)n2ccsc2n1, the outcome is reported as “inactive”. In the case of O=C1c2ccccc2C(=O)c2c1oc(C(F)(F)F)c2C(=O)c1ccccc1, the outcome is reported as “inactive”. With CN(C)c1ccc(-c2nc3ccccc3n2C)cc1 the outcome was “active”. In the case of CC1=NC(=O)C(N=Nc2ccccc2)N1c1ccccc1 (stereo unspecified), the outcome is reported as “inactive”. In the case of CCOc1ccc(N(CC(=O)Nc2ccccc2C)S(=O)(=O)c2c(C)noc2C)cc1, the outcome is reported as “active”. For COc1ccc(NS(=O)(=O)c2ccc(N)c(C(=O)O)c2)cc1, the outcome was “inactive”. With CC1CCCN(S(=O)(=O)c2ccc(NC(=O)CN3CCN(C)CC3)cc2)C1 (stereo unspecified) the outcome was “inactive”. In the case of CCOc1ccccc1N(C(=O)CNS(=O)(=O)c1ccccc1)C(CC)C(=O)NCc1ccco1 (stereo unspecified), the outcome is reported as “inactive”. For CCCOC(=O)c1[nH]c2c(c1C)C(=O)CC(c1cccs1)C2 (stereo unspecified), the outcome was “active”. In the case of Cc1ccc(S(=O)(=O)NCCC(=O)Nc2nnc(C)s2)cc1, the outcome is reported as “inactive”. With O=C(O)CCCn1c(=O)[nH]c2ccccc2c1=O the outcome was “inactive”. For Nc1nonc1/C(=N/O)N1CCN(CCO)CC1, the outcome was “inactive”. For O=C(O)Cc1ccc(C(=O)c2cccs2)s1, the outcome was “inactive”. For COc1ccc(-c2nc(-c3cccs3)c(-c3cccs3)[nH]2)cc1O, the outcome was “inactive”. In the case of NC(=O)c1ccccc1N/C=C/C(=O)c1ccc(F)cc1, the outcome is reported as “inactive”. For COc1ccccc1NC(=O)C1C2CCCCC21 (stereo unspecified), the outcome was “inactive”. With CC(C)Oc1ccccc1C1CC(=O)Nc2cc3c(cc21)OCCO3 (stereo unspecified) the outcome was “inactive”. In the case of CCCn1c(N)c(C(=O)CSc2nc(C)cs2)c(=O)[nH]c1=O, the outcome is reported as “inactive”. For CCCCS(=O)(=O)/C=C\C=C/S(=O)(=O)CCCC, the outcome was “active”. For Cn1cccc1C(=O)NC(=O)COC(=O)CC12CC3CC(CC(C3)C1)C2, the outcome was “inactive”. In the case of CC(C)Cn1c(N)c(C(=O)COC(=O)c2cc(C(F)(F)F)nc3ccccc23)c(=O)n(C)c1=O, the outcome is reported as “inactive”. With Cc1ccc(C)c(N2CCN(C(=O)c3ccc(CS(=O)(=O)c4ccccc4C)o3)CC2)c1 the outcome was “inactive”. With O=C(c1cc(-c2ccccc2)on1)N1CCCC1 the outcome was “inactive”. With CCCCc1ccc(-c2ccc(Br)cc2)nc1 the outcome was “inactive”. With Cc1cc(C)nc(Sc2ccc3nnc(C(F)(F)C(F)(F)C(F)(F)F)n3n2)n1 the outcome was “inactive”. For COC(=O)/C=c1/sc2nc3ccccc3n2c1=O, the outcome was “inactive”. With CSc1cc(-c2ccccc2)n(Cc2c(Cl)cccc2Cl)c(=O)c1C#N the outcome was “active”. For Cc1[nH]c2ccc(C(=O)O)cc2c1C, the outcome was “inactive”. In the case of CC(=O)Nc1cccc(Oc2ccc(-c3noc(C)n3)cc2)c1, the outcome is reported as “inactive”. With CCC(C)C1C(C#N)=C(N)Oc2n[nH]c(-c3ccccc3)c21 (stereo unspecified) the outcome was “inactive”. For O=S(=O)(Nc1cccc2ncccc12)c1cccs1, the outcome was “active”. For CCSC1=C(C#N)C(c2ccc(C)s2)CC(=O)N1 (stereo unspecified), the outcome was “inactive”. In the case of Cc1cc(C)cc(-c2nc(-c3ccncc3)no2)c1, the outcome is reported as “inactive”. In the case of CCOC(=O)CCn1c(=O)c2c(nc(Br)n2Cc2ccccc2)n(C)c1=O, the outcome is reported as “inactive”. With O=C(NCCN1CCOCC1)c1ccc(F)cc1 the outcome was “inactive”. With c1ccc(-c2nnc(-c3ccccn3)nc2NC2CCCCC2)cc1 the outcome was “active”. For COc1cccc2cc(-c3cn4ccc(C)cc4n3)c(=O)oc12, the outcome was “inactive”. In the case of COc1ccc(C(=O)C(CN2CCOCC2)c2ccccc2)cc1 (stereo unspecified), the outcome is reported as “inactive”. In the case of CCCc1nc(SCc2ccccn2)c2c(=O)n(C)c(=O)n(C)c2n1, the outcome is reported as “inactive”. For COc1ccccc1-c1coc2c(CN3CCN(CCO)CC3)c(O)ccc2c1=O, the outcome was “inactive”. For O=C(NCC(c1cccs1)N1CCOCC1)c1ccco1 (stereo unspecified), the outcome was “inactive”. In the case of CCCC(=O)Nc1ccc(Cl)c(NC(=O)c2cccnc2)c1, the outcome is reported as “inactive”. For Cc1ccc(C(=O)N2c3ccccc3N(Cc3ccccc3)C(=O)C2(C)C)cc1, the outcome was “inactive”. With O=C(c1ccccc1-c1ccccc1)N1CCCC1 the outcome was “inactive”. For COc1cccc(C=Nc2ccc3c(c2)OCCO3)c1O, the outcome was “inactive”. For COc1ccc(Nc2cc(C)nc3nc(C)nn23)cc1Cl, the outcome was “inactive”. In the case of O=C(CN1CC(c2ccccc2)CC1=O)OCc1ccccc1F (stereo unspecified), the outcome is reported as “inactive”. For CCOc1cccc2cc(-c3cn4cc(C)ccc4n3)c(=O)oc12, the outcome was “active”. In the case of N#CC1=C(N)Oc2cc(N)ccc2C1c1ccc(F)cc1 (stereo unspecified), the outcome is reported as “inactive”. With CCCCc1ccc(-c2nc(N)n[nH]2)cc1 the outcome was “inactive”. In the case of COc1cccc(-c2nnn(CCC(=O)O)n2)c1, the outcome is reported as “inactive”. With Cc1cccc(C)c1Nc1nc2ccccc2o1 the outcome was “inactive”. With Cc1cc(/C=N/n2cnnc2)c(C)n1-c1ccc(OCc2ccc(Cl)cc2)cc1 the outcome was “inactive”. For CCOC(=O)c1ccc(NC(=O)N2CCc3ccccc32)cc1, the outcome was “inactive”. For CCOc1ccc(Nc2cc(C)nc(-n3nc(C)cc3C)n2)cc1, the outcome was “inactive”. In the case of Cc1cnc(NC(=O)COc2cccc3c2OC(C)(C)C3)s1, the outcome is reported as “inactive”. With c1ccc(N2CCCCC2)c(NC2=NCCC2)c1 the outcome was “inactive”. For CCOC(=O)c1c(C)cc(=O)oc1C, the outcome was “inactive”. For O=C(Nc1ccc(N2C(=O)C3C4C=CC(C4)C3C2=O)cc1)Nc1nncs1 (stereo unspecified), the outcome was “inactive”. For CC1C=CC(C)C(C(=O)O)C1C(=O)O (stereo unspecified), the outcome was “inactive”. For COc1ccc(OC)c(S(=O)(=O)NC2CCCCC2)c1, the outcome was “inactive”. With O=C(CSc1nnc(-c2ccccc2)n1Cc1ccco1)Nc1ccc(S(=O)(=O)N2CCCC2)cc1 the outcome was “inactive”. For CCOC(=O)c1cccc(NC(=O)c2cccnc2)c1, the outcome was “inactive”. With O=C(Nc1ccc(N2CCCCC2)c(C(=O)O)c1)c1ccco1 the outcome was “inactive”. For COCCn1c(C)cc(C2=NNC(=Nc3ccc(Cl)cc3Cl)SC2)c1C, the outcome was “inactive”. For COCCCNC(=O)c1cccc(C(=O)NCCCOC)c1, the outcome was “inactive”. With Cc1ccc2nc(-c3cccc(-c4nc5ccc(C)cc5o4)n3)oc2c1 the outcome was “inactive”. For Cc1cccc(N2CCN(C(=O)c3ccncc3)CC2)c1C, the outcome was “inactive”. With CC1CC(C)(C)NC(=O)O1 (stereo unspecified) the outcome was “inactive”. For CCOC(=O)CSC1=C(C#N)C(c2ccc(C)o2)CC(=O)N1 (stereo unspecified), the outcome was “active”. In the case of N#C/C(=C\c1ccc[nH]1)Sc1nc2ccccc2s1, the outcome is reported as “inactive”. In the case of COc1ccc2c(c1)sc1nc(-c3ccccc3)cn12, the outcome is reported as “active”. With O=C(NC1CCCCC1)NC1(C(=O)N2CCN3CCCC3C2)CCCCC1 (stereo unspecified) the outcome was “inactive”. For CCN(CC)c1ccc2cc(C(=O)Nc3ccccn3)c(=O)oc2c1, the outcome was “inactive”. With O=C(CCn1c(=O)oc2ccccc21)Nc1cccc(Cl)c1 the outcome was “inactive”. With Cc1ccc(Nc2cc(C)nn2-c2nc(C)cc(=O)[nH]2)cc1 the outcome was “active”. In the case of COc1ccc(-c2nnn(CCC(=O)O)n2)cc1, the outcome is reported as “inactive”. For CCCN=Cc1c(CCC)[nH]n(-c2nc3ccccc3s2)c1=O, the outcome was “inactive”. With Cc1ccc(CC2CC(=O)N(c3cc(C)on3)C2=O)cc1 (stereo unspecified) the outcome was “inactive”. In the case of CSCCC1C(=O)OC2(C)CC(C)(C)NC(=S)N12 (stereo unspecified), the outcome is reported as “inactive”. In the case of O=C(COC(=O)c1cccs1)c1ccc2ccccc2c1, the outcome is reported as “inactive”. In the case of COc1ccc(NC(=S)N/C(=N/CS(=O)(=O)c2ccccc2)c2ccccc2)cc1, the outcome is reported as “inactive”. In the case of O=C(Nc1ccccc1)N1CCc2ccccc21, the outcome is reported as “inactive”. With Cc1cccc(NC(=O)COC(=O)CNC(=O)C2CCCCC2)c1 the outcome was “inactive”. In the case of O=C(N1CCN(c2ccccn2)CC1)N1c2ccccc2Sc2ccccc21, the outcome is reported as “active”. With Cc1cc(C(C)(C)C)oc1C(=O)Nc1ccc(CC(=O)O)cc1 the outcome was “inactive”. With Cc1nnc(NCCc2ccccc2)[nH]c1=O the outcome was “inactive”. In the case of COc1ccc(NS(=O)(=O)c2cc(OC)ccc2NC(=O)c2cc(C)oc2C)cc1, the outcome is reported as “active”. For CCOC(=O)Nc1sc(C(=O)N(CC)CC)c(C)c1C(=O)OCC, the outcome was “inactive”. For O=C(Nc1ccc2c(c1)OCO2)N1CCN(S(=O)(=O)c2ccc(Cl)cc2)CC1, the outcome was “inactive”. For Cc1ccc(C)c(C(=O)CSc2nnnn2C(C)C)c1, the outcome was “inactive”. For CN1Cc2cc(C(=O)c3cc(Cl)cc(CSc4ncccn4)c3O)cnc2NC1=O, the outcome was “active”. With Cc1ccc2nc(NC(=O)c3ccc(Cl)s3)sc2c1 the outcome was “inactive”. With Cc1c(C(=O)Nc2ccncc2)oc2ccccc12 the outcome was “inactive”. In the case of CCc1nc(OCC(=O)c2ccccc2)c(C#N)c2c1COC(C)(C)C2, the outcome is reported as “inactive”. For CCOC(=O)c1nn(-c2cc(C(=O)OC)cc(C(=O)OC)c2)cc1O, the outcome was “inactive”. In the case of CCCOc1ccc2nc(NC(=O)OC)[nH]c2c1, the outcome is reported as “inactive”. For Cc1cccc(N2CCN(C(=O)c3cc4c(=O)n(C)c5ccccc5c4n3C)CC2)c1C, the outcome was “inactive”. In the case of CC(C)(C)S(=O)(=O)c1ccc2nc3c(n2c1)CCCC3, the outcome is reported as “inactive”. With Cc1ccc(NC2=NCCC2)cc1Cl the outcome was “inactive”. With CC1=C(C(=O)OC(C)C)C(c2cccc(F)c2)N2C(=O)C(C)SC2=N1 (stereo unspecified) the outcome was “inactive”. In the case of O=C(Nc1ccon1)c1cc2c(s1)CCCCCC2, the outcome is reported as “inactive”. For COc1cccc(-c2nc(-c3ccccn3)no2)c1OC, the outcome was “inactive”. For CCc1nn(C(C)C(=O)NCCN2CCN(c3cccc(C)c3C)CC2)c(=O)c2cc3occc3n12 (stereo unspecified), the outcome was “inactive”. For CCc1ccc2oc(-c3cc(N)ccc3Cl)nc2c1, the outcome was “inactive”. For CC(=O)c1ccc(NC(=O)CSc2nnc(NC(=O)CN3CCOCC3)s2)cc1, the outcome was “inactive”. With CCSC1=C(C#N)C2(CCCCC2)C(C#N)C(=O)N1 (stereo unspecified) the outcome was “inactive”. In the case of O=C(NCCN1CCN(Cc2ccccc2Cl)CC1)Nc1ccccc1, the outcome is reported as “inactive”.
